Among the data in PubChem BioAssay (NCATS) are Potency and activity change, negative = inhibition values, retold here.

Inconclusive results are not listed. A call without a number means that no potency is given here. Active and inactive are the calls of the source. Calls come from the whole dose curve; as a rule, active = well fitted curve in the direction sought with a large enough effect; inconclusive = small, poorly fitted or top-dose-only effect, or another doubt; inactive = no such curve, though single readings can be large; an effect the other way counts as inactive or inconclusive.
Potency is the fitted concentration of half-maximal effect.

One test deals with Furin (Homo sapiens) (UniProt P09958). In words: Furin counterscreen qHTS for Zika virus inhibitors (AID 1347149).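 For activity change, negative = inhibition: purified recombinant full-length human furin enzyme at 5 nM; fluorescence gain from furin cutting a BOC-RVRR-AMC peptide substrate over 15 min; top concentration of the series differs between compounds.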 Note: nearly all actives have a fitted effect of over 70% in size. The settings on record: furin enzymatic counterscreen, fluorogenic substrate; series mostly up to 114 µM. Put shortly: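 Counterscreen measures cleavage of 2 microM BOC-RVRR-AMC, below its ~15 microM Km, by 5 nM full-length human furin at pH 7.0 after a 15-min compound preincubation. Inhibition derives from the 15-min fluorescence increase at 37C.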
Furin (Homo sapiens), sequence (P09958 whole entry, looked up): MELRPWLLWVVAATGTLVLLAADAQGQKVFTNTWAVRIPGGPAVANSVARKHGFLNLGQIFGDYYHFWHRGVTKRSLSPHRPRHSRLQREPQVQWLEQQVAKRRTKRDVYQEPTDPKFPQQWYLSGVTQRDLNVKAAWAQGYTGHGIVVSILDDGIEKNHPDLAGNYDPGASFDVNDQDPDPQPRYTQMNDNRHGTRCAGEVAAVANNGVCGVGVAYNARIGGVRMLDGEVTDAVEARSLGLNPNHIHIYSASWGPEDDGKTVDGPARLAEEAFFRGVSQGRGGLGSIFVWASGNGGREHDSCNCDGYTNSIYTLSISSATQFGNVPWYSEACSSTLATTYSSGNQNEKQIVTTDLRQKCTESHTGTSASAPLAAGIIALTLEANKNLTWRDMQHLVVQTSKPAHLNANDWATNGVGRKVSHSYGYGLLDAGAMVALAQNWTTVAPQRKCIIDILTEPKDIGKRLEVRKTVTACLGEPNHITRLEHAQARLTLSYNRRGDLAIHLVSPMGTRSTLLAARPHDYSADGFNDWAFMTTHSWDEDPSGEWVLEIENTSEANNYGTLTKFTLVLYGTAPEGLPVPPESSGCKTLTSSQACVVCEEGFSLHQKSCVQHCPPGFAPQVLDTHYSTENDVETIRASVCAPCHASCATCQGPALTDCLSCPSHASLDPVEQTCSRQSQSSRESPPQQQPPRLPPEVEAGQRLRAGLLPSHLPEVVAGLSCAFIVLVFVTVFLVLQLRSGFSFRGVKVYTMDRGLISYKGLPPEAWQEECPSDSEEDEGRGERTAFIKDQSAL
Take `CCOC(=O)C1=C(C)NC2=C(C(=O)CC(C)(C)C2)C1c1ccc(-c2ccccc2)cc1` (centres undefined): the Potency was 19.2 µM (active).
As to `CN1CCC(CNc2ccc3ncc(-c4cccc(OC(F)(F)F)c4)n3n2)CC1`, the Potency was 21.5 µM (active).
The same measure, in the same setting: the same measure for `O=C(O)C1(Cc2cccc(Nc3nccs3)n2)CCC(Oc2cccc(Cl)c2F)CC1` (centres undefined): “inactive”.

A further test has as its system Zika virus NS2B-NS3 protease. The test is described as follows: Primary screen GU AMC qHTS for Zika virus inhibitors (AID 1347154). Note: nearly all actives have a fitted effect of over 70% in size. The settings on record: Zika NS2B-NS3 unlinked protease, AMC fluorogenic substrate; series mostly up to 54.1 µM. Put shortly: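 Unlinked Zika NS2B hydrophilic domain–NS3 protease complex at 25 nM in 10 mM Tris-HCl pH 8.0, 0.01% Tween 20, with an AMC peptide substrate. Fluorescence change (340/450 nm) over 15 min at room temperature, normalized to controls, fitted to 4-parameter Hill.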
A general note: In qHTS, concentration-response curves come from the screen itself.
As for `CN1c2cc(O)c(N=NC(N)=O)cc2CC1S(=O)(=O)O` (centres undefined), the Potency entry is “inactive”.
The same measure, in the same setting: next, `O=C(O)[C@H](Cc1c[nH]c2ccccc12)N1C(=O)c2ccccc2C1=O`: “inactive”.
Turning to `C1=CCOCc2cc(ccc2OCCN2CCCC2)Nc2nccc(n2)-c2cccc(c2)OCC1`, the Potency result is “inactive”.
Same read-out and setting: the same measure for `C[C@]12CC[C@H](O)CC1=CCC1C2CC[C@]2(C)C(n3cnc4ccccc43)=CCC12` (some centres undefined): “inactive”; for `Nc1ccc(S(=O)(=O)Nc2ncccn2)cc1`: “inactive”.
The same measure, in the same setting: the same measure for `Nc1nc(-c2nn(Cc3ccccc3F)c3ncccc23)nc(N)c1N1CCOCC1`: “inactive”; for `O=C(CCCCCCNC(=O)c1cnc(N(c2ccccc2)c2ccccc2)nc1)NO`: “inactive”.
The same measure, in the same setting: the same measure for `CCOC(=O)C1=C(C)NC2=C(C(=O)CC(C)(C)C2)C1c1ccc(-c2ccccc2)cc1` (centres undefined): 17.1 µM (active).
`O=C(O)CO.[NH2-].[NH2-].[Pt+2]`: the Potency entry is “inactive”.
On the same count and under the same terms, the same measure for `O=C(c1cncc(Br)c1)N1CCC(N2CCCC2)CC1`: “inactive”.
On the same count and under the same terms, next, `CNC(=O)c1ccc(-c2cnc3ncc(Cc4ccc5ncccc5c4)n3n2)cc1F`: “inactive”; `CC(C)(C)c1cc(C(C)(C)C)c(NC(=O)c2c[nH]c3ccccc3c2=O)cc1O`: “inactive”.
The same measure, in the same setting: next, `Cn1cncc1[C@@](N)(c1ccc(Cl)cc1)c1ccc2c(c1)c(-c1cccc(Cl)c1)cc(=O)n2C`: “inactive”.
With `C=C1C(=CC=C2CCC[C@]3(C)[C@@H]([C@H](C)C=C[C@H](C)C(C)C)CC[C@@H]23)C[C@@H](O)C[C@@H]1O`, the Potency result is “inactive”.
As for `Nc1ccn([C@@H]2CS[C@H](CO)O2)c(=O)n1`, the Potency result was “inactive”.
Still for that read-out and setting: next, `CN(C)CC=CC(=O)Nc1cc2c(Nc3ccc(F)c(Cl)c3)ncnc2cc1O[C@H]1CCOC1`: “inactive”.
The same measure, in the same setting: next, `CCOc1ccccc1OCCNC(C)Cc1ccc(OC)c(S(N)(=O)=O)c1` (centres undefined): “inactive”; `COc1c(N2C[C@@H]3CCCN[C@H]3C2)c(F)cc2c(=O)c(C(=O)O)cn(C3CC3)c12`: 30.4 µM (active).
Same read-out and setting: the same measure for `COc1cc(C(C)C)c2c(c1)S(=O)(=O)N(COc1cc(=O)n3cccc(OCCN4CCCCC4)c3n1)C2=O`: “inactive”; for `CC(C)=CCCC(C)=CCCC(C)=CCSc1ccccc1C(=O)O`: 13.6 µM (active); for `COc1cc2ncn(-c3cc(OCc4ccccc4C(F)(F)F)c(C(N)=O)s3)c2cc1OC`: “inactive”.
Take `COc1cc(C)c(Sc2cnc(NC(=O)c3ccc(CNC(C)C(C)C)cc3)s2)cc1C(=O)N1CCN(C(C)=O)CC1` (centres undefined): the Potency entry was “inactive”.
On the same count and under the same terms, next, `C[C@H]1C[C@@H]2[C@@H]([C@@H](O)C[C@@]3(C)[C@H]2CC[C@]3(O)C(=O)CO)[C@@]2(C)C=CC(=O)C=C12`: “inactive”.
On the same count and under the same terms, next, `CN1CCC(CNc2ccc3ncc(-c4cccc(OC(F)(F)F)c4)n3n2)CC1`: 24.1 µM (active); `O=C(NCCCNc1nc(Nc2cccc(NC(=O)N3CCCC3)c2)ncc1I)c1cccs1`: “inactive”.
The same measure, in the same setting: the same measure for `OCc1ccc(-c2ccc(-c3ccc(CO)s3)o2)s1`: 26.7 µM (active).
In the case of `CC(=O)OCCN1C(=O)c2c(C)nc3ccc(S(=O)(=O)N4CCOCC4)cc3c2C1=O`, the Potency result was “inactive”.
`Cc1cc(Nc2cc(N3CCN(C)CC3)nc(C=Cc3ccccc3)n2)n[nH]1`: the Potency entry is “inactive”.
On the same count and under the same terms, the same measure for `Cn1c2cc(S(C)=O)sc2c2cnn(Cc3cccc(N)c3)c(=O)c21` (centres undefined): “inactive”; for `CN1CCN(c2ccc3nc(-c4c(N)c5c(F)cccc5[nH]c4=O)[nH]c3c2)CC1`: “inactive”; for `COC(=O)C1=C(C)NC(C)=C(C(=O)OCCN2CCN(C(c3ccccc3)c3ccccc3)CC2)C1c1cccc([N+](=O)[O-])c1` (centres undefined): “inactive”.
Same read-out and setting: next, `COc1cc(OC2CCN(C)CC2)ccc1Nc1ncc2c(n1)n(C1CCCC1)c(=O)n2C`: “inactive”; `CC(C)(C)NC(=O)[C@H]1CN(Cc2cccnc2)CCN1C[C@@H](O)C[C@@H](Cc1ccccc1)C(=O)N[C@H]1c2ccccc2C[C@H]1O`: “inactive”.
For `COc1ccc(CC2c3cc(OC)c(OC)cc3CC[N+]2(C)CCC(=O)OCCCCCOC(=O)CC[N+]2(C)CCc3cc(OC)c(OC)cc3C2Cc2ccc(OC)c(OC)c2)cc1OC` (centres undefined), the activity change, negative = inhibition was 4.96% [at 6.83 µM] (inactive).
For `COc1cc(C(=O)NS(=O)(=O)c2ccccc2C)ccc1Cc1cn(C)c2ccc(NC(=O)OC3CCCC3)cc12`, the Potency is 12.6 µM (active).
Same read-out and setting: the same measure for `C=CC(=O)Nc1cc2c(Nc3ccc(F)c(Cl)c3)ncnc2cc1OCCCN1CCOCC1`: “inactive”; for `CCC[C@H](NC(=O)C(C#N)=Cc1cccc(Br)n1)c1ccccc1`: “inactive”.
Still for that read-out and setting: next, `COc1cc2ncnc(Nc3ccc(F)c(Cl)c3)c2cc1NC(=O)C=CCN1CCCCC1`: “inactive”.

Another test relates to Zika virus NS2B-NS3 protease (unlinked complex). In words: Primary screen GU Rhodamine qHTS for Zika virus inhibitors: Unlinked NS2B-NS3 protease assay (AID 1347159). Note: nearly all actives have a fitted effect of over 60% in size. The settings on record: Recombinant ZIKV NS2B-NS3 protease, Rhodamine110 substrate fluorescence; series mostly up to 107 µM. An outline of the steps: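 Enzyme 25 nM in Tris-HCl pH 8.0 + 0.01% Tween 20; compounds up to 114 microM, 15 min RT dark; + Rhod110 substrate 1.5 microM; read t0 and 15 min; delta fluorescence → % inhibition → 4-parameter Hill fit.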
For the molecule `CCOC(=O)C1=C(C)NC2=C(C(=O)CC(C)(C)C2)C1c1ccc(-c2ccccc2)cc1` (centres undefined), the Potency result is “inactive”.
On the same count and under the same terms, next, `CN1CCC(CNc2ccc3ncc(-c4cccc(OC(F)(F)F)c4)n3n2)CC1`: “inactive”; `O=C(O)C1(Cc2cccc(Nc3nccs3)n2)CCC(Oc2cccc(Cl)c2F)CC1` (centres undefined): 6.31 µM (active).
